Bioassay records from PubChem BioAssay.
PDI turbidity: inhibitors of human PDI, primary screen, biochemical, turbidity, single point, plate reader; Protein disulfide-isomerase (Homo sapiens), P07237; PDI insulin aggregation turbidity, A650, 90 min; inhibition, % at 10 µM; 350,000 tested, 0.052% active; AID 588391, 2011;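 active means mean inhibition across replicates of 30% or more, whatever share of single replicates reach that level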
PvdQ acylase: P. aeruginosa PvdQ acylase inhibitors, primary screen, biochemical, fluorescence, plate reader and imaging, single point | 340,000 tested, 0.063% active | PvdQ acylase [Pseudomonas aeruginosa LESB58] | AID 488965, 2010 | inhibition, % at 10 µM | purified PvdQ acylase; in the data active means inhibition above about 30%, passing the limit was not always enough;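 further: 0% = vehicle neutral wells and 100% = reference inhibitor wells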
ERp5 block: inhibitors of ERp5-driven insulin aggregation, primary screen, biochemical, turbidity, absorbance 650 nm, single point; AID 651711, 2012; Protein disulfide-isomerase A6 (Homo sapiens), Q15084; 90 min; inhibition, % at 9.99 µM; 350,000 tested, 0.05% active;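 active means mean replicate inhibition above about 25%, with every replicate also reaching it, limit read from the data, passing the limit was not always enough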
Target sequence (Q15084 whole entry, looked up): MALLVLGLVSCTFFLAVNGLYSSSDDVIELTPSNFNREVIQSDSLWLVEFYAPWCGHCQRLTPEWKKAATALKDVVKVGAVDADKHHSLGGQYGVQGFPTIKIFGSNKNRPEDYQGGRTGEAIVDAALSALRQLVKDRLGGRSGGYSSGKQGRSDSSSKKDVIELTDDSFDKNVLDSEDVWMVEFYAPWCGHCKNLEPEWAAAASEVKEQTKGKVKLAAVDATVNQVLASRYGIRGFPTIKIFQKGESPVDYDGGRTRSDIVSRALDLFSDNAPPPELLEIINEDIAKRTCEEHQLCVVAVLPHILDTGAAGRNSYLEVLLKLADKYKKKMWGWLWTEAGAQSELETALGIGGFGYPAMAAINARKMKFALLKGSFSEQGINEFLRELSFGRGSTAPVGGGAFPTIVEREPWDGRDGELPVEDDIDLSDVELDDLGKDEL
Efflux pump inh: inhibitors of Candida efflux pumps in yeast, primary screen, S. cerevisiae, Nile Red, multiplex | AID 485275, 2010 | S. cerevisiae Candida pump triplex | inhibition, % at 10 µM | 330,000 tested, 0.44% active;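 active means plate passing quality check with inhibition over a set limit, or well fluorescence over plate mean plus 4 SD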;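 further: Nile Red retained in pooled yeast measured as flow cytometry median fluorescence; 0% = buffer negative control and 100% = Enniatin B positive control; higher means more Nile Red kept so more efflux inhibition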
Rtt109 Vps75: inhibitors of C. albicans Rtt109/Vps75 HAT, primary screen, biochemical, ThioGlo CoA-SH fluorescence, plate reader | Histone acetyltransferase RTT109 (Candida albicans (strain SC5314 / ATCC MYA-2876)), … | purified Rtt109/Vps75, 4 h | inhibition, % at 34.9 µM | 330,000 tested, 0.16% active | AID 540336, 2011;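 active means inhibition of at least 50% in every replicate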
Yeast cmpd fluor: counter-screen for efflux pump inhibitors: compound fluorescence; S. cerevisiae AD/pABC3, flow cytometry; shares compounds with Efflux pump inh; 1,700 tested, 4% active; AID 588517; fluorescence ratio to DMSO, % at 10 µM;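 active means fluorescence ratio to DMSO above its plate's cutoff, the plate mean ratio plus 5 SD, cut at about 210% in these data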;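 further: unstained yeast with no Nile Red so the signal is compound autofluorescence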
Mdr1 pump inh: inhibitors of Candida albicans Mdr1 efflux, confirmation, flow cytometry, singleplex, Cherry Pick1 set; shares compounds with Efflux pump inh; S. cerevisiae AD/CaMDR1, Nile Red efflux; inhibition, % at 10 µM; 1,700 tested, 1% active; AID 588518, 2011; in the data active means inhibition above about 26%;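 further: 0% = DMSO vehicle and 100% = reference inhibitor; higher means more Nile Red retained so more efflux inhibition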
Cdr2 pump inh: inhibitors of Candida albicans Cdr2 efflux pump, confirmation, S. cerevisiae AD/CaCDR2, flow cytometry, cherry pick 1, singleplex; AID 588520, 2011; Nile Red retention; 1,700 tested, 4% active; shares compounds with Efflux pump inh; Nile Red retention ratio vs DMSO, % at 10 µM; in the data active means Nile Red retention ratio vs DMSO above about 190%;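 further: higher ratio means more blocking of Cdr2 efflux of the dye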
Cdr1 pump inh: inhibitors of Candida albicans Cdr1 efflux pump, confirmation, S. cerevisiae AD/CaCDR1, flow cytometry, cherry pick 1, singleplex | shares compounds with Efflux pump inh | Nile Red efflux | inhibition, % at 10 µM | 1,700 tested, 1% active | AID 588522, 2011;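 active means inhibition above the screen-wide mean plus twice its standard deviation, cut at about 32% in these data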
* = called active by the depositor; / = not tested or not shown. Only some compounds are listed: those with a hit (about 0.54% of all), similar ones and a draw of the others.

SMILES | PDI turbidity | PvdQ acylase | ERp5 block | Efflux pump inh | Rtt109 Vps75 | Yeast cmpd fluor | Mdr1 pump inh | Cdr2 pump inh | Cdr1 pump inh
COc1ccc(CN(C)C[C@@H]2Oc3ccc(NS(=O)(=O)c4cccs4)cc3C(=O)N([C@@H](C)CO)C[C@@H]2C)cc1 | / | / | -1 | / | / | / | / | / | /
C[C@H](CO)N1C[C@H](C)[C@H](CN(C)Cc2ccc(-c3ccccc3)cc2)Oc2ccc(NC(=O)Nc3cccc4ccccc34)cc2C1=O | / | / | 2 | / | / | / | / | / | /
N#C/C(=C\c1ccccn1)c1nc2ccccc2s1 | -3 | -2 | 0 | 1.6* | 3 | 160 | 0 | 247* | 1
COCC(=O)N1[C@H](CO)[C@@H](c2ccccc2)C12CN(C(=O)NC1CCCCC1)C2 | / | / | 0 | / | / | / | / | / | /
Cc1ccc(S(=O)(=O)N(C)C[C@H]2OCCCC[C@@H](C)Oc3ccc(NC(=O)CCC(F)(F)F)cc3C(=O)N([C@H](C)CO)C[C@H]2C)cc1 | / | / | -7 | / | / | / | / | / | /
Cc1cccc(CS(=O)(=O)Cc2ccc(C(=O)NCc3ccco3)o2)c1 | -3 | -6 | 0 | 13* | -7 | 109 | 0 | 101 | 0
COc1ccccc1NC(=O)N[C@@H]1CC[C@@H](CCNS(=O)(=O)c2ccc(C)cc2)O[C@@H]1CO | / | / | -3 | / | / | / | / | / | /
CCC(C)N(C(=O)Cn1nnc(-c2ccc(F)cc2)n1)C1CCS(=O)(=O)C1 (stereo not given) | 10 | -5 | 2 | 0.5* | -6 | 114 | 1 | 123 | 0
Cc1cccc(C(=O)NC(=S)Nc2ccc(Cc3ccncc3)cc2)c1 | 14 | 3 | / | 0.7* | 22 | 103 | 0 | 121 | 0
O=C(Nc1cccc(F)c1)N1CCC(n2c(=O)[nH]c3ccccc32)CC1 | -2 | -13 | 0 | 0 | -4 | / | / | / | /
COc1ccc(S(=O)(=O)NCCc2cn3cccc(C)c3n2)cc1OC | / | -5 | -11 | 0 | -7 | / | / | / | /
O=C(c1ccccc1)N1CC(=O)N2[C@@H](CO)[C@@H](c3ccc(C#Cc4ccccc4)cc3)[C@@H]2C1 | / | / | 0 | / | / | / | / | / | /
O=C(CSc1ccccc1C(=O)O)NC12CC3CC(CC(C3)C1)C2 | 0 | -12 | 0 | 0 | -4 | / | / | / | /
N#C/C(=C(/O)C(Cl)c1ccccc1)c1nc2ccccc2s1 (stereo not given) | -3 | 4 | / | 0 | 0 | / | / | / | /
Cc1ccc(C(=O)COC(=O)c2cnccn2)cc1 | 0 | 6 | / | 0 | 4 | / | / | / | /
O=C(NC(=S)Nc1cccc(NC(=S)NC(=O)c2ccccc2)c1)c1ccccc1 | 4 | -6 | 6 | / | -2 | / | / | / | /
CCN1/C(=C/c2cccc[n+]2C)Sc2ccc(OC)cc21 | 4 | -5 | 1 | 0 | 14 | / | / | / | /
COc1ccc(CNC(=O)C(=O)NCC2OCCN2S(=O)(=O)c2ccc(C)cc2)cc1 (stereo not given) | 2 | -2 | 1 | 0 | -6 | 95 | 0 | 106 | 0
CCC(=O)Nc1ccc2c(c1)C(=O)N(C)[C@H]1CC[C@H](CC(=O)NCc3ccccc3Cl)O[C@@H]1CO2 | / | / | 4 | / | / | / | / | / | /
CC(C)(C)c1ccc(-n2ncc3c2CCCC3NC(=O)c2cnccn2)cc1 (stereo not given) | 0 | 5 | 3 | 0.5* | 24 | 107 | 0 | 98 | 0
CCOc1ccc(NC(=O)N2CCC(n3c(=O)[nH]c4ccccc43)CC2)cc1 | / | -9 | 3 | 0.8* | -5 | 92 | 0 | 100 | 0
O=C(Nc1cc(F)cc(F)c1)c1ccc(NCCc2ccccc2)c([N+](=O)[O-])c1 | 0 | -10 | / | 13* | -3 | 101 | 0 | 102 | 0
CCCC(=O)N1CC2(C1)CN(C(=O)C1CCCCC1)[C@@H](CO)c1[nH]c3cc(OC)ccc3c12 | / | / | -4 | / | / | / | / | / | /
Cc1ccc(Cl)cc1N1CCN(c2cccc[n+]2C)CC1 | -7 | -8 | / | 2.2* | -3 | 95 | 0 | 92 | 0
CCCCc1nnc(NC(=O)COc2ccc3c(C)cc(=O)oc3c2)s1 | / | / | 0 | 0 | / | 100 | 0 | 100 | 0
SMILES | PDI turbidity | PvdQ acylase | ERp5 block | Efflux pump inh | Rtt109 Vps75 | Yeast cmpd fluor | Mdr1 pump inh | Cdr2 pump inh | Cdr1 pump inh
CC(C)(C)N(Cc1ccccc1)C(=O)COC(=O)CNS(=O)(=O)c1ccc2ccccc2c1 | -4 | -5 | 16 | 0 | -2 | / | / | / | /
CC1Cc2cc(S(=O)(=O)N3CCCCC3)ccc2N1C(=O)C1CCC1 (stereo not given) | -2 | -13 | -3 | 0 | -5 | 102 | 0 | 98 | 0
COc1ccc(-c2cc(C(=O)Nc3ccc(OC)c(OC)c3)no2)cc1 | -1 | -17 | 1 | 1.4* | -3 | 102 | -1 | 108 | 0
COc1cc(C(C)=O)ccc1OCC(=O)Nc1ccc(Cl)c(S(=O)(=O)N2CCOCC2)c1 | 16 | -15 | -1 | 1.0* | 3 | 97 | 0 | 94 | 0
CCCN(CCC)C(=O)Cn1c(=O)n(CCCCCC(=O)Nc2ccccc2)c(=O)c2sccc21 | 5 | -12 | / | 19* | -7 | 104 | 0 | 97 | 0
COc1ccc2c3c([nH]c2c1)[C@H](CO)N(Cc1ccccc1F)CC31CCN(C(=O)C2CCC2)CC1 | / | / | -4 | / | / | / | / | / | /
COc1ccc(C(=O)NCc2ccc3c(c2)OCO3)cc1S(=O)(=O)N(C)Cc1ccccc1 | 5 | 1 | / | 7.6* | -4 | 99 | 0 | 99 | 0
CCOc1ccc(NC(=O)c2cnccn2)cc1 | 0 | 0 | / | 0 | 3 | / | / | / | /
Cc1noc(C)c1NC(=O)Nc1cccc2c1O[C@H](CN(C)Cc1ccc(C(=O)Nc3ccccc3N)cc1)[C@@H](C)CN([C@@H](C)CO)C2=O | / | / | -1 | / | / | / | / | / | /
CCOC(=O)c1ccccc1NC(=O)CSc1ccc(-c2cccnc2)nn1 | 11 | 2 | -2 | 1.5* | 0 | 87 | 0 | 91 | 0
O=C(Nc1cccc(-c2nc3ccccc3s2)c1)c1ccc2c(c1)OCO2 | -1 | -8 | -6 | 0 | 0 | / | / | / | /
Cc1cc2ccccc2n1CCNC(=O)c1ccc(Br)o1 | / | -8 | -3 | 1.3* | -5 | 100 | 0 | 94 | 0
Cc1ccccc1NC1=C(Cl)C(=O)N(C2CCCCC2)C1=O | -6 | 5 | / | 0 | -4 | / | / | / | /
O=C(Nc1nnc(-c2ccc(F)cc2)s1)Nc1ccccc1F | 2 | / | -1 | 0.8* | / | 102 | 0 | 108 | 0
C/C(=N\NC(=O)c1ccc(Cl)cc1)c1ccc(Br)s1 | 3 | -6 | / | 0 | -4 | / | / | / | /
